This note sets out measurements from PubChem BioAssay.

For part of these data: Potency and affinity values are given separately. Activity calls are given as the source filed them.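 The calls were made as follows, unless noted: active = dose curve with midpoint inside tested range, moderate steepness, plateau gap beyond fit error, low compound glow and bead-link interference; inactive = the rest.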

The target of test [1] is Cell division control protein 42 homolog (Homo sapiens) (UniProt P60953). The test can be described thus: inhibition of fluorescent GTP binding to constitutively active Cdc42 – biochemical, multiplex bead flow cytometry, Bodipy-FL-GTP, dose response (AID 1333;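 active = fitted half-maximal concentration within the tested dose range, moderate curve steepness, a statistically real signal drop, and little compound fluorescence or tag-binding interference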). For orientation: A flow cytometer gives signals particle by particle.
The target is the same in test [2]. The test can be described thus: inhibition of fluorescent GTP binding to wildtype Cdc42 – biochemical, multiplex bead flow cytometry, Bodipy-FL-GTP, dose response (AID 1334;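 active = fitted half-maximal concentration within the tested range, moderate curve steepness, significant signal drop, and little compound fluorescence or bead-linkage interference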). The settings on record: bead-based flow cytometry, Bodipy-FL-GTP binding to GST-Cdc42; at 100 µM (top of the series) unless noted.
Test [3] has as its target GTPase HRas (Homo sapiens) (UniProt P01112). The test can be described thus: Ras wt fluorescent GTP loading blockade – biochemical, wildtype, multiplex bead flow cytometry, dose response (AID 1335;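 active = fitted half-maximal concentration within 10 nM to 100 µM, steepness 0.5 to 2, significant signal drop, low assay interference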). The settings on record: bead-based flow cytometry, Bodipy-GTP binding to GST-Ras; at 100 µM (top of the series) unless noted.
For test [4], the system named is Ras-related protein Rab-7a (dog), GTP binding. The test can be described thus: blockers of fluorescent GTP binding to Rab7 – biochemical, wildtype, multiplex bead flow cytometry, dose response (AID 1336; call rule not given here).
Test [5] addresses Ras-related C3 botulinum toxin substrate 1 (Homo sapiens) (UniProt P63000). Description: inhibition of wildtype Rac1 nucleotide loading – biochemical, multiplex bead flow cytometry, dose response (AID 1340). As to conditions: GST-Rac1 beads, Bodipy-FL-GTP binding; at 100 µM (top of the series) unless noted.
The target of test [6] is GTPase HRas (Homo sapiens) (UniProt P01112). The test can be described thus: blockade of GTP loading onto mutant Ras – biochemical, activated mutant, multiplex bead flow cytometry, dose response (AID 1341;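 active = dose-response curve with midpoint inside the tested range, moderate steepness, significant amplitude and little compound fluorescence or bead-attachment interference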;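 also: GST-tagged constitutively activated Ras mutant immobilized on beads and multiplexed with other GTPases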).
Sequence of GTPase HRas (Homo sapiens) (P01112 whole entry, looked up): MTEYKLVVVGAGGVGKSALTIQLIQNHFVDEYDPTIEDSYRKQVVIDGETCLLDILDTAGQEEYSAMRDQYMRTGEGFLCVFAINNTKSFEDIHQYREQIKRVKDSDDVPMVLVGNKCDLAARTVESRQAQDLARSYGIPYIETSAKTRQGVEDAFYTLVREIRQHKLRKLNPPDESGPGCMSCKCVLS

Sequence of Cell division control protein 42 homolog (Homo sapiens) (P60953 whole entry, looked up): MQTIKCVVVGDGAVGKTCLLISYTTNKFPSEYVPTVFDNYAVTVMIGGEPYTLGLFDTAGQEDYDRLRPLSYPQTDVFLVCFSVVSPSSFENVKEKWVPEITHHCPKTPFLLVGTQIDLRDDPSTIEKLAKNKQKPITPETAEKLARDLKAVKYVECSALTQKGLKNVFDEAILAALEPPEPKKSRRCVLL

For the molecule `CCCOC(=O)c1c(NC(=O)CCC(=O)O)sc2c1CCCCC2`, the outcome in test [1], in test [4] and in test [6] was inactive. In addition, the fluorescence, percent of control (lower = inhibition) in test [2] worked out at 32.9%. In test [3], this molecule gave a GTP binding, percent of control of 79%. The GTP binding signal, raw median fluorescence (lower = inhibition) (MCF (arbitrary fluorescence units)) in test [5] came to 282.

`NC(=S)N=Nc1c(O)[nH]c2cc(F)c(F)cc12`: the outcome in test [1], in test [4] and in test [6] was inactive. In addition, in test [2], the fluorescence, percent of control (lower = inhibition) was found to be 29.7%. For the same molecule, in test [3], the GTP binding, percent of control was 63.2%. The GTP binding signal, raw median fluorescence (lower = inhibition) (MCF (arbitrary fluorescence units)) in test [5] is 155.

In the case of `CN(/N=C/c1ccco1)C1=NS(=O)(=O)c2ccccc21`, the molecule was called inactive in test [1], in test [4] and in test [6]. Besides, the fluorescence, percent of control (lower = inhibition) in test [2] is 32%. Besides, in test [3], the GTP binding, percent of control was found to be 74.9%. This molecule displayed a GTP binding signal, raw median fluorescence (lower = inhibition) (MCF (arbitrary fluorescence units)) in test [5] of 206.

With `O=C(O)c1cn(CCOc2ccc(Cl)cc2)c2ccccc12`, the result in test [1], in test [4] and in test [6] was inactive. Further, the fluorescence, percent of control (lower = inhibition) in test [2] worked out at 59.9%. The same molecule gave a GTP binding, percent of control in test [3] of 83.2%. In test [5], this molecule registered a GTP binding signal, raw median fluorescence (lower = inhibition) (MCF (arbitrary fluorescence units)) of 36.5.

For the molecule `C=CCSc1nc(N)c(C#N)c(-c2ccc(C)cc2)c1C#N`, the molecule was classed as inactive in test [1], in test [4] and in test [6]. For the same molecule, the fluorescence, percent of control (lower = inhibition) in test [2] was found to be 35%. The molecule also showed a GTP binding, percent of control in test [3] of 83.1%. The GTP binding signal, raw median fluorescence (lower = inhibition) (MCF (arbitrary fluorescence units)) in test [5] turned out to be 262.

On to `CCCCCOC(=O)c1ccccc1C(=O)O`, for which the result in test [1], in test [4] and in test [6] was inactive. The fluorescence, percent of control (lower = inhibition) in test [2] is 134%. This molecule registered a GTP binding, percent of control in test [3] of 220%. Further, in test [5], the GTP binding signal, raw median fluorescence (lower = inhibition) (MCF (arbitrary fluorescence units)) was determined as 275.

Consider `CCCCNc1nc(=S)[nH]c2cc(OC)c(OC)cc12`, for which the molecule was classed as inactive in test [1], in test [4] and in test [6]. Moreover, the fluorescence, percent of control (lower = inhibition) in test [2] came out at 37.9%. In test [3], this molecule came in with a GTP binding, percent of control of 47.8%. Further, the GTP binding signal, raw median fluorescence (lower = inhibition) (MCF (arbitrary fluorescence units)) in test [5] worked out at 110.

On to `O=C(O)C1CSC(CCc2ccccc2)N1` (configuration not stated), for which the result in test [1], in test [4] and in test [6] was inactive. Further, in test [2], the fluorescence, percent of control (lower = inhibition) came to 98.5%. For the same molecule, the GTP binding, percent of control in test [3] is 125%. The molecule further had a GTP binding signal, raw median fluorescence (lower = inhibition) (MCF (arbitrary fluorescence units)) in test [5] of 87.7.

For the molecule `O=S(=O)(CC(CN1CCOCC1)N1CCOCC1)c1ccccc1` (configuration not stated), the result in test [1], in test [4] and in test [6] was inactive. Besides, the fluorescence, percent of control (lower = inhibition) in test [2] was 43.3%. Besides, the GTP binding, percent of control in test [3] was 92.1%. In addition, the GTP binding signal, raw median fluorescence (lower = inhibition) (MCF (arbitrary fluorescence units)) in test [5] was found to be 310.

`O=C(O)c1ccc(CNCc2ccccc2Cl)s1`: the molecule was classed as inactive in test [1], in test [4] and in test [6]. Also, the fluorescence, percent of control (lower = inhibition) in test [2] came out at 62%. In addition, the GTP binding, percent of control in test [3] is 86.6%. The molecule also displayed a GTP binding signal, raw median fluorescence (lower = inhibition) (MCF (arbitrary fluorescence units)) in test [5] of 32.2.

With `Cc1cccc(S(=O)(=O)c2c(N)n(/N=C/c3cccnc3)c3nc4ccccc4nc23)c1`, the molecule was classed as inactive in test [1], in test [4] and in test [6]. Also, in test [2], the fluorescence, percent of control (lower = inhibition) worked out at 81.3%. The molecule further showed a GTP binding, percent of control in test [3] of 51.7%. The molecule further returned a GTP binding signal, raw median fluorescence (lower = inhibition) (MCF (arbitrary fluorescence units)) in test [5] of 135.

For `COc1ccccc1NS(=O)(=O)c1cc([N+](=O)[O-])ccc1N/N=C/c1sc(N2CCOCC2)nc1-c1ccccc1`, the molecule was classed as inactive in test [1], in test [4] and in test [6]. Also, in test [2], the fluorescence, percent of control (lower = inhibition) amounted to 73.1%. In test [3], this molecule registered a GTP binding, percent of control of 81%. The GTP binding signal, raw median fluorescence (lower = inhibition) (MCF (arbitrary fluorescence units)) in test [5] was 230.

With `CCc1nnc(NC(=O)CSc2nnc(CNc3ccc(F)cc3)n2C2CCCCC2)s1`, the molecule was called inactive in test [1], in test [4] and in test [6]. In test [2], the fluorescence, percent of control (lower = inhibition) is 52%. The GTP binding, percent of control in test [3] turned out to be 72.6%. In test [5], the GTP binding signal, raw median fluorescence (lower = inhibition) (MCF (arbitrary fluorescence units)) was determined as 0.

Regarding `O=C(OCCN1CCCCC1)c1cc2ccccc2o1`, the result in test [1], in test [4] and in test [6] was inactive. Besides, the fluorescence, percent of control (lower = inhibition) in test [2] turned out to be 34.8%. This molecule also yielded a GTP binding, percent of control in test [3] of 79.9%. Moreover, the GTP binding signal, raw median fluorescence (lower = inhibition) (MCF (arbitrary fluorescence units)) in test [5] was determined as 271.

In the case of `CCCCNC(=O)c1cc([N+](=O)[O-])[nH]n1`, the molecule was called inactive in test [1], in test [4] and in test [6]. In addition, in test [2], the fluorescence, percent of control (lower = inhibition) was determined as 56.1%. In addition, the GTP binding, percent of control in test [3] was 74.5%. The GTP binding signal, raw median fluorescence (lower = inhibition) (MCF (arbitrary fluorescence units)) in test [5] was 282.

On to `CCCN1C(=O)/C(=C\C=C2\N(CC)c3ccccc3C2(C)C)SC1=S`, for which the molecule was called inactive in test [1], in test [4] and in test [6]. For the same molecule, in test [2], the fluorescence, percent of control (lower = inhibition) was 104%. The GTP binding, percent of control in test [3] was 140%. Also, the GTP binding signal, raw median fluorescence (lower = inhibition) (MCF (arbitrary fluorescence units)) in test [5] was found to be 307.

For the molecule `N#Cc1c(C(F)(F)F)cc(-c2ccc(Cl)cc2)[nH]c1=O`, the molecule was called inactive in test [1], in test [4] and in test [6]. Besides, the fluorescence, percent of control (lower = inhibition) in test [2] was 27.5%. The molecule further registered a GTP binding, percent of control in test [3] of 66%. Also, the GTP binding signal, raw median fluorescence (lower = inhibition) (MCF (arbitrary fluorescence units)) in test [5] turned out to be 178.
